Results as given in ChEMBL document CHEMBL4513146, “CO-ADD screening of Karazin Kharkiv National University (Ukraine) compounds”.
Entries with a potency or affinity are not part of this list.

These molecules were tested on Candida albicans. Details: Concentration 32 ug.mL-1; ASSAY_TEST Inhibition of Fungal Growth; detection method Absorption (OD530).

Row | Structure (SMILES) | Inhibition [%]
1 | COc1ccc(CNC(=O)Cn2nc3c4cc(-c5ccc(OC)cc5)nn4ccn3c2=O)cc1 | -2.24
2 | O=C(Cn1nc2c(N3CCOCC3)nccn2c1=O)NCc1ccc(F)cc1 | 2.87
3 | Cc1cccc(Oc2nccn3c(=O)n(CC(=O)NCCCc4ccccc4)nc23)c1C | 0.59
4 | CCC(C)NC(=O)Cn1nc2n(CC(C)C)c(=O)c3ccc(C(=O)NC4CCCCC4)cc3n2c1=O (centres undefined) | -1.97
5 | COc1ccc(NC(=O)Cn2nc3cc(C)nc(Nc4ccc(F)cc4)n3c2=O)cc1F | 2.69
6 | Cc1cc(C)cc(NC(=O)Cn2nc3c4cc(-c5ccc(C)c(C)c5)nn4ccn3c2=O)c1 | 7.8
7 | Cc1nnc2c(S(=O)(=O)N(Cc3ccccc3)c3ccc(C(C)C)cc3)cccn12 | -1.81
8 | Cc1cc(C)cc(N(Cc2ccc(Cl)cc2)S(=O)(=O)c2cccn3c(C)nnc23)c1 | 0.27
9 | CCOc1ccccc1CNC(=O)CCc1nnc2ccc(-c3ccc(C)cc3)nn12 | 2.37
10 | O=C(Cn1nc2c(SC3CCCCC3)nccn2c1=O)Nc1ccc(Cl)cc1F | 1.51
11 | O=C(CCc1nnc2ccc(-c3ccc(Cl)cc3)nn12)NCc1ccc(F)cc1Cl | 0.76
12 | COC(=O)c1ccc(CN(c2cccc(C)c2)S(=O)(=O)c2cccn3c(C)nnc23)o1 | 2.2
13 | CSc1ccc(CNC(=O)Cn2nc3c(N4CC(C)CC(C)C4)nccn3c2=O)cc1 (centres undefined) | 0.13
14 | CC(C)CCn1c(=O)c2ccc(C(=O)NC3CCCCC3)cc2n2c(=S)[nH]nc12 | 2.77
